High-throughput results (PubChem BioAssay)
Hits are enriched below; roughly 6.5% of the tested compounds scored in any of these assays.
Vaccinia mCherry: vaccinia inhibition (mCherry reporter) | Vaccinia virus mCherry reporter infection, fluorescence | AID 720579 | 310,000 tested, 0.63% active | Potency, µM (titrated, usually from 36.5 µM), inactives show at the top dose activity change, negative = inhibition, actives largely listed as inhibitors; calls by dose curve; tested in A549 cells; note: potency is the fitted concentration of half-maximal effect; nearly all actives have a fitted effect of over 35% in size
FMDV antiviral: foot and mouth disease virus antiviral activity | FMDV antiviral cell-based qHTS | Potency, µM (top dose mostly 57.9 µM), without a hit: top-dose activity change, negative = inhibition, hits mostly inhibitors | 410,000 tested, 1.2% active; calls by dose curve; tested in HEK293T cells; note: read-out not given here; potency is the fitted concentration of half-maximal effect; nearly all actives have a fitted effect of over 45% in size
HCMV inh: human cytomegalovirus inhibition; activity change, negative = inhibition, % at 57.5 µM; AID 1259415; HFF cells, HCMV-luciferase reporter, 72 h; hits give low values; 410,000 tested, 4.5% active; in the data active = activity change below about -60%; inconclusive = no clear call, values can overlap the other calls; inactive = above about -39%
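Steps: HFFs plated, 16 h 37C; compounds added; HCMV-luciferase added to MOI 1 PFU/cell; 72 h 37C; OneGlo reagent, 5 min room temperature; luminescence read, normalized to controls.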
Vaccinia Venus: inhibitors of vaccinia virus (Venus reporter) | Vaccinia virus Venus reporter expression, fluorescence | Potency, µM (titrated, usually from 36.5 µM), for the others: at the highest dose activity change, negative = inhibition, usual class: inhibitors | 330,000 tested, 0.46% active | AID 720580; calls by dose curve; tested in A549 cells; note: potency is the fitted concentration of half-maximal effect; nearly all actives have a fitted effect of over 30% in size
MARV entry inh: Marburg virus entry inhibition | 300,000 tested, 1.8% active | Potency, µM (series often up to 37.8 µM), for inactives: top-dose activity change, negative = inhibition, actives largely listed as inhibitors | Marburg virus pseudotyped entry inhibition, cell reporter | AID 540276; calls by dose curve; tested in HEK293 cells; note: potency is the fitted concentration of half-maximal effect
LASV entry inh: blocks Lassa virus binding to or entry into cells. Lassa virus pseudotype entry inhibition, cell reporter. Potency, µM (doses to about 37.9 µM), inactives show top-dose activity change, negative = inhibition, hits mostly inhibitors. 300,000 tested, 1.2% active. AID 540256; calls by dose curve; tested in HEK293 cells; note: potency is the fitted concentration of half-maximal effect; nearly all actives have a fitted effect of over 50% in size
Active calls of the source: *; i = inactive; ? = inconclusive; nt = no result given; + = active, no number; [ ] = dose if it differs, or a comment. % is set by controls: 0 for no effect and ±100 for the full control effect.

SMILES	Vaccinia mCherry	FMDV antiviral	HCMV inh	Vaccinia Venus	MARV entry inh	LASV entry inh
O=C(NCCc1cccc(Cl)c1)c1ccc(OC2CCN(Cc3ccccn3)CC2)cc1	nt	28µM*	-71*	nt	nt	nt
O=C(Nc1ccc([N+](=O)[O-])cc1)Nc1ccc(N2CCOCC2)c2nonc12	?	?	?	10µM*	nt	nt
COC(=O)CC1c2ccccc2C=C(/C=C/c2ccc3c(c2)OCO3)N1C(=O)OC (stereo unspecified)	nt	nt	nt	nt	-18%[14.2 µM]	nt
CS(=O)(=O)Nc1ccccc1C(=O)Nc1cccc(Cl)c1	?	nt	-67*	-23%	?	-1%
CCc1cc(=O)oc2cc3occ(-c4ccc(OC)c(F)c4)c3cc12	?	?	-68*	-21%	?	5µM*
CC(Cl)C(=O)c1c[nH]c2ccccc12 (stereo unspecified)	-27%	-12%	-67*	-14%	-4%[46.1 µM]	-10%
COC(=O)CN(c1ccc2c(c1)OCCO2)S(=O)(=O)c1ccccc1	nt	-8%	-8	-7%	15%	-1%
CC1Cc2ccccc2N1C(=O)CSc1nnc(-c2ccccc2)c(-c2ccccc2)n1 (stereo unspecified)	-14%	?	-83*	-25%	?	?
Fc1cccc(Cc2c(-c3ccco3)nc3ccc(Cl)cn23)c1	15%	?	nt	1%	nt	nt
CCOC(=O)N1CCC(NC(=O)c2cnn(-c3ccc(F)cc3F)c2C2CCN(C(=O)OC(C)(C)C)CC2)CC1	-7%	-9%	+	-16%	nt	?
C=C1C(=O)[C@]23C[C@H]1CC[C@H]2[C@]1(C)[C@@H](OC(C)=O)CC[C@@](C)(C(=O)O)[C@H]1C[C@@H]3O	5µM*	0%	-66*	?	nt	nt
Cc1ccc(C2NC(=S)NC3=C2C(=O)CCC3)cc1 (stereo unspecified)	i	8%	100	-11%	18%[46.1 µM]	-11%
O=C(N/N=C/c1ccc(C(F)(F)F)cc1)c1ccncc1	-15%	34%	-15	-19%	-9%	-1%
COc1cc(C2C(C#N)=C(N)Oc3cc(N(C)C)ccc32)cc2c1OCO2 (stereo unspecified)	?	-10%	-78*	?	?	0.52µM*
COc1ccccc1N1CCN(S(=O)(=O)c2ccccc2)CC1	i	-13%	78	-10%	-2%	-1%
C=CCn1c(C(C)NC(=O)CCC)nc2ccccc21 (stereo unspecified)	2%	nt	-62*	8%	5%	0%
CC(C)(C)OC(=O)C[C@H]1C/C=C\C[C@@H](CC(=O)NCCO)C(=O)N[C@H](Cc2ccccc2)COC1=O	-26%	-17%	-61*	-9%	nt	nt
Cc1nn(-c2ccccc2)c(Cl)c1C(=O)OC(C)C(=O)Nc1ccc2c(c1)OCO2 (stereo unspecified)	-14%	-21%	-19	-10%	-1%	-7%
N=c1ccn2c(n1)OCC1C2O[C@@H](O)[C@H]1O (stereo partly specified)	nt	-10%	nt	nt	nt	nt
COc1ccc(CNc2ccnc(-c3c(C)noc3C)n2)c(OC)c1	nt	-27%	nt	nt	nt	nt
COc1cccc(CC2(CO)CCCN(C/C=C/c3ccccc3OC)C2)c1 (stereo unspecified)	nt	-20%	-38	nt	nt	nt
CCCC[C@@H](C)[C@@H](OC(=O)C[C@@H](CC(=O)O)C(=O)O)[C@H](C[C@@H](C)C[C@H](O)CCCC[C@@H](O)C[C@H](O)[C@H](C)N)OC(=O)C[C@H](CC(=O)O)C(=O)O	-21%[20.9 µM]	8%[39.8 µM]	nt	-17%[20.9 µM]	nt	nt
Cc1ccc2[nH]cc(C(c3ccccc3)c3ccc(Cl)s3)c2c1 (stereo unspecified)	-5%	?	?	-3%	?	26%[46.1 µM]
CCOC(=O)c1cc([N+](=O)[O-])cc([N+](=O)[O-])c1Sc1ncnc2nc[nH]c12	?	22µM*	15	-19%	?	1.4µM*
COC(=O)[C@](NC(=O)c1ccccc1)(Nc1nc(C)cs1)C(F)(F)F	nt	nt	nt	nt	4%	nt
SMILES	Vaccinia mCherry	FMDV antiviral	HCMV inh	Vaccinia Venus	MARV entry inh	LASV entry inh
Cc1ccc(OCC(=O)Nc2ccccc2F)cc1C	-5%	37%	9	-8%	-23%[46.1 µM]	?
CC(=O)/C(N=Nc1ccc2c(c1)OCCO2)=C(\C)O	nt	1.3µM*	-71*	nt	?	?
O=C1CN(C(=O)c2ccc(S(=O)(=O)N3CCCC3)cc2)C(c2ccc(F)cc2)c2cc(F)ccc2N1 (stereo unspecified)	-12%	-14%	14	-19%	-19%[46.1 µM]	?
C/C(=N\NC(=O)C1COc2ccccc2O1)c1ccccn1 (stereo unspecified)	4.5µM*	-3%	-102*	?	?	11µM*
C[C@@H](O)CNC(C)(C)CC(=O)N[C@@H]1CCc2ccccc2N(Cc2ccc(-c3ccccc3-c3nn[nH]n3)cc2)C1=O	nt	-18%	nt	nt	nt	nt
Cc1nc(N)nc(N)c1CCCc1ccc(Cl)c(Cl)c1	-58%	-9%	-87*	-71%	?	?
Cc1c(O)ccc(/C=N/Nc2ncccc2[N+](=O)[O-])c1O	?	-20%	-69*	-28%	?	?
CC(=O)Nc1cc(-c2ccc(N3CCN(C)CC3)cc2)cn2c(-c3ccc(F)c(Cl)c3)cnc12	?	-27%	-30	?	nt	nt
FC(F)(F)c1cccc(C2NCc3ccccc3-n3cccc32)c1 (stereo unspecified)	?	-18%	?	-25%	?	11µM*
COC1=C[C@H](C(=O)NCCNC(C)=O)[C@@]2(C)Cc3ccccc3[C@@H]2CC1=O	nt	nt	nt	nt	-20%[14.2 µM]	?
O=C1c2ccccc2NC(c2ccc(Br)s2)N1O (stereo unspecified)	nt	3%	-75*	nt	nt	nt
c1ccc(CNc2c(-c3cccc(SC4CCCCC4)c3)nc3ccccn23)cc1	-18%	22µM*	-35	?	nt	nt
CCc1ccc(NC(=O)Cn2c(SCc3ccc(C)cc3)nc3ccncc32)cc1	-21%	nt	nt	-21%	nt	nt
COc1ccc(/C=N/NC(=O)c2ccc(N3CCCC3=O)cc2)cc1	i	0%	-22	6%	-13%[46.1 µM]	?
Cc1ccc(-c2n[nH]c(=S)n2/N=C/c2c(C)nn(-c3ccccc3)c2C)cc1	-11%	?	7	-8%	?	?
CCCCn1c(SCC(=O)N2CCC(C)CC2)nc2ccsc2c1=O	nt	?	?	nt	8.2µM*	14%
COc1ccccc1NC(=O)Nc1nc(-c2cccnc2)nc2ccccc12	nt	-2%	nt	nt	7.1µM*	nt
C=CCn1c(SCC(=O)c2ccccc2)nnc1-c1cc2ccccc2o1	nt	40µM*	?	-28%	?	-26%
O=C(NCc1ccc(Cl)cc1)C(=O)NCC(c1cccs1)S(=O)(=O)c1cccs1 (stereo unspecified)	-22%	-18%	0	-7%	nt	?
Clc1ccc(-n2nnnc2-c2cnc3ccccc3c2-c2ccccc2)cc1	-26%	-23%	-72*	-18%	-34%	-5%
CCOC(=O)c1c(SC)n(-c2ccccc2)c(=S)n(-c2ccccc2)c1=O	-3%	-14%	1	-2%	-24%[46.1 µM]	2%[46.1 µM]
COc1cc(-c2cnc3ccccc3c2)cc2c1OCCN(C(=O)CCC(=O)c1ccc(F)cc1)C2	-8%	-12%	nt	-2%	nt	nt
O=C(Nc1ccc(F)cc1)NC1CCN(Cc2c(F)cccc2Cl)CC1	-1%	-32%	-21	?	-1%[46.1 µM]	?
CNc1cc(-c2ccc(OC)c(OC)c2)ncn1	8%	22%	95	-4%	nt	nt
COc1cc2nc(SCc3ccc(C(F)(F)F)cc3)n(Cc3cccs3)c(=N)c2cc1OC	nt	2%	-7	nt	-10%	18%
O=C(CC(c1cccs1)N1Cc2ccccc2C1=O)Nc1ccc(F)c(Cl)c1 (stereo unspecified)	-5%	-6%	-24	-9%	nt	-10%[46.1 µM]
Cc1ccc(-n2c(-c3ccc(Cl)cc3)c[n+]3c2CCC3)cc1	nt	?	-91*	nt	nt	nt
Cc1ccc(S(=O)(=O)N2CCc3ccccc3C2)cc1	nt	9%	-26	nt	nt	nt
